In all, about 4,800 compounds went through this assay and about 420 (8.8%) showed an effect of 50% or more. This is one part of a sample in which strong results are shown more often than they occur.
The compounds below were run on Plasmodium falciparum (assay: Confirmatory screen in NF54 nanoGlo assay, in single point, at 2uM, 72h). Settings: timepoint 72 hour.
Type: functional, Erythrocyte

Structure (SMILES) | % Inhibition [%]
CC(C)N1CCN(c2nc3nc[nH]c(=O)c3s2)CC1 | 4
O=c1c2cc(Cl)ccc2nc(-c2cccnc2)n1-c1ccc(Br)cc1 | 0
COc1cc(=O)c(C(=O)N2CCC3(CC2)OCCO3)nn1-c1ccc(C)cc1 | -5
COC(=O)C(O)(c1ccc2c(c1)C(O)(C(F)(F)F)C(=O)N2C(C)C)C(F)(F)F (configuration not stated) | 8
COc1cc(OCC(=O)N2CCN([C@@H](C)Cc3ccccc3)CC2)cc(OC)c1OC | 8
Cc1ccc2c(c1)CCCN2C(=O)CN1CC=C(c2cnn(C)c2)CC1 | 43
O=C1C2CCN(CC2)[C@H]1Cc1ccc(Cl)cc1 | 4
Cc1cc(C(=O)NC2CC(C)n3ccnc32)nn1C(C)C (configuration not stated) | 58
FC1(F)C[C@@H](COc2cccnc2)N(C2CCCCC2)C1 | 3
Clc1ccc(C2CC(c3cccnc3)Nc3nnnn32)cc1 (configuration not stated) | -10
O=S(=O)(NC12CCCC1CNC2)c1onc(C2CC2)c1Cl (configuration not stated) | 95
CC(Cc1ccccc1)NC1CN2CCC1CC2 (configuration not stated) | 1
O=C1N[C@](c2ccccc2)(C(F)(F)F)c2ccc3ccccc3c2O1 | 5
CN(C)S(=O)(=O)Nc1cccc(OC(=O)N2CCOCC2)c1 | -10
O=C(c1ccccc1)c1cc(Cl)ccc1NC(=O)[C@H]1CC(=O)N(c2ccc(F)cc2)C1 | 85
Cc1nc(Cn2nc(C(C)(C)C)oc2=O)oc1C | 0
COc1snc(C(Cl)(Cl)Cl)c1Cl | -2
O=C(N1CCN(C(c2ccccc2)c2ccccc2)CC1)C(O)(c1ccccc1)c1ccccc1 | -4
CCC1(CC)C(=O)N(CN2CCCC2=O)C(=O)N(CN2CCCC2=O)C1=O | -17
CCN(CC)CCC1C(=O)N(c2ccccc2)C(=O)N(c2ccccc2)C1=O | 4
C=CCCC(CN1C[C@H]2CC=CC[C@H]2C1)Oc1ncc(F)cn1 (some centres not stated) | 77

Structure (SMILES) | % Inhibition [%]
CCOc1ccccc1N1C(=O)NC(=O)[C@@]2(Cc3cc(C)ccc3N(C)C2)C1=O | -10
Cn1nc(OC(=O)Nc2ccccc2)cc1C(F)(F)F | 6
COc1cccc(CNC(=O)N2CC[C@@H]3CCN(C)C[C@@H]32)n1 | -2
Cn1cc(/C=C2\CC3C4CCC5CCCCC5(C)C4CCC3(C)C2O)cn1 (configuration not stated) | 0
CN1CCN(CCO[C@@H](c2cccc(Cl)c2)c2ccccc2Cl)CC1 | 0
CN1CCC2CCN(C(=O)c3cc(C4CC4)on3)C2C1 (configuration not stated) | 2
CN1CC[C@]2(CCN(c3ccnc4ccsc34)C2)C1 | 99
COc1ccc(-c2ccccc2N2CCNCC2)c2ccc(C)nc12 | -4
Cc1cc(=O)c(OCC(=O)N2CCN([C@@H](c3ccccc3)c3ccc(Cl)cc3)CC2)c[nH]1 | 63
CN(C)C(=O)CCCn1ccc(NC(=O)C2C(C)(C)C2(C)C)n1 | -18
CC[C@H]1C[N@@]2CC[C@H]1C[C@@H]2COC(=O)Nc1ccc(C(C)(C)C)cc1 | 4
CCn1nccc1CNCCc1ccccc1 | 4
O=C1N(c2ccccc2)C(=O)C2(Cc3cc(C(F)(F)F)ccc3N3CCC(c4ccccc4)CC32)C(=O)N1c1ccccc1 (configuration not stated) | 4
CCN1CCC[C@H](NC(C2CCC2)C2CCC2)C1 | -3
c1cc(N2CC[C@@]3(CCCNC3)C2)c2sccc2n1 | 99
CCC(CC)c1cc([C@H]2CN3CC[C@H]2C[C@@H]3CO)nc(-c2ccncc2)n1 | 26
COc1ccc(-c2cc([C@H]3CN4CC[C@H]3C[C@@H]4CNC(=O)C3CCCCC3)n(C)n2)cc1OC | -9
Cc1cc(C(F)(F)F)c2c(C(N)=O)cn(C(C)(C)C)c2n1 | 2
CC1CCNC(=O)C1NC(=O)Nc1ccc(C#N)c(C(F)(F)F)c1 (configuration not stated) | 8
CCCC(=O)N(C1=CC2CCC(C1)N2C)c1ccccc1 (configuration not stated) | 1
O=C1CO[C@H]2CCN(Cc3cn4ccc(Br)cc4n3)C[C@@H]2N1 | 1

Structure (SMILES) | % Inhibition [%]
Clc1cccc(CCN[C@H]2CCOC3(CCOCC3)C2)c1 | 7
C[N+]12CCC(CC1)[C@@H](C(O)(c1cccc(Cl)c1)c1cccc(Cl)c1)C2 | 24
O=C1O[C@@H]2CCN(Cc3ccccc3)[C@H]1C2 | -15
CC1CN2CCCC2CN1C(=O)c1cc(C2CC2)on1 (configuration not stated) | -17
Cc1ccc(NC(=O)N2CCC(=O)CC2)cc1Br | -4
Cc1cccc(CN(C)C)c1OC(=O)N(C)C | -9
CC(=O)N1N=C(c2cccnc2)O[C@H]1c1ccc(F)cc1 | -10
Cc1ccc(C(O)(c2ccc(C)c(C)c2)[C@H]2C[N@]3CC[C@@H]2CC3)cc1C | 6
CC[C@H]1C[N@@]2CC[C@H]1C[C@@H]2COC(=O)Nc1ccccc1 | 3
CC(C)c1nc(CC(=O)N2CCN(Cc3nnc4n3CCCCC4)CC2)cs1 | -12
CCCCC1(CCCC)C(=O)NC(=Nc2ccc(C)cc2)NC1=O | -18
c1cc(-n2cnnn2)ccc1N[C@H]1CN2CCC1CC2 | -14
O=C(NCc1cc(F)cc(F)c1)c1cn(Cc2ccc(F)cc2)nn1 | -15
Nc1ccc(N2CCN3CCC[C@H]3C2)cc1 | 8
CNc1snc(C)c1C(=O)N1CCC(C(=O)OC)(c2ccccc2)CC1 | -2
COC(=O)[C@H]1CN(Cc2noc(C)n2)C[C@@H]1c1ccc(F)cc1F | -20
CC1CCCCC1N1CCN(C(=O)COc2ccc(Br)cc2)CC1 (configuration not stated) | 3
CCCS(=O)(=O)NC[C@H]1C[C@@H]2CCN1C[C@@H]2c1cc(C(CC)CC)nc(-c2ccncc2)n1 | 18
CCC(CC)c1cc([C@H]2CN3CC[C@H]2C[C@@H]3CNS(=O)(=O)Cc2ccccc2)nc(-c2ccncc2)n1 | 63
CC(=O)N(C1CCN(Cc2ccccc2)CC1)C1(C(=O)Nc2ccc3[nH]ccc3c2)CCN(C)CC1 | 35

From ChEMBL document CHEMBL4888484, “Replenishing the malaria drug discovery pipeline: Screening and hit evaluation of the MMV Hit Generation Library 1 (HGL1) against asexual blood stage Plasmodium falciparum ,using a nano luciferase reporter read-out” (2022)
